Assay [1] deals with Paired box protein Pax-6 (Homo sapiens) (UniProt P26367). Description: ATG_Pax6_CIS: Attagene CIS-FACTORIAL HepG2 Assay for human Paired Box 6 (PAX6) (AID 2282956). Particulars: HepG2 CIS-FACTORIAL PAX6 reporter transcription, RNA readout; actives raise or lower the signal. Put shortly: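 Fluorescent RT-PCR products separated by capillary electrophoresis report PAX6-linked promoter mRNA in HepG2 cells 24 h post-dose. Curves fitted bidirectionally, DMSO as negative control.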

Assay [2] can be described thus: ATG_PXRE_CIS: Attagene CIS-FACTORIAL HepG2 Assay for human Pregnane X Receptor Element (PXRE) (AID 2282957). Particulars: HepG2 Attagene CIS-FACTORIAL PXRE reporter, mRNA; actives raise or lower the signal. Summed up:
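Reporter transcripts under endogenous PXR-responsive cis-regulation quantified from total RNA of transfected HepG2 cells 24 h post-dosing, via RT-PCR with fluorescent primer extension and capillary electrophoresis. Gain or loss of signal fitted against DMSO baseline.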

The nature of assay [3]: ATG_PPRE_CIS: Attagene CIS-FACTORIAL HepG2 Assay for human Peroxisome Proliferator-activated Response Element (PPRE) (AID 2282958). Particulars: HepG2 PPRE cis-element reporter, Attagene transcription factor profiling; actives raise or lower the signal. Put shortly: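 PPRE activity in HepG2: transient cis-reporter transfection, 24 h compound incubation, reporter mRNA by RT-PCR and CE fluorescence; gain/loss fitted against DMSO.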

Assay [4] is described as follows: ATG_RORE_CIS: Attagene CIS-FACTORIAL HepG2 Assay for human RAR-related Orphan Receptor Element (RORE) (AID 2282959). Particulars: HepG2 Attagene cis-factorial RORE reporter, mRNA; actives raise or lower the signal. Put shortly:
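A 24-hour exposure of transfected HepG2 hepatoma cells precedes RNA isolation and reporter RT-PCR. Labeled products are digested with HpaI and resolved by capillary electrophoresis, with gain or loss of signal scored relative to DMSO.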

Assay [5] can be described thus: ATG_Sox_CIS: Attagene CIS-FACTORIAL HepG2 Assay for human SRY-box transcription factor (SOX) (AID 2282960). Particulars: HepG2 Attagene cis-factorial SOX reporter, mRNA; actives raise or lower the signal. Summed up: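 HepG2, cis reporter units, 24 h exposure. Reporter mRNA: RT-PCR → FAM labelling → HpaI → CE fluorescence. Bidirectional fit vs DMSO.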
Assay [6] deals with Transcription factor Sp1 (Homo sapiens) (UniProt P08047). Kind of assay: ATG_Sp1_CIS: Attagene CIS-FACTORIAL HepG2 Assay for human Specificity Protein 1 (Sp1) (AID 2282961). Particulars: HepG2 Sp1 cis-reporter transcription, actives raise or lower the signal. Summed up: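 Liver-derived HepG2 cells, cis-element reporter library, 24 h treatment; RNA isolated, cDNA amplified with reporter-specific primers, FAM-labeled fragments sized on capillary analyzer. DMSO baseline, bidirectional curve fit.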
Chain of Transcription factor Sp1 (Homo sapiens) (P08047 whole entry, looked up, the tested form may be a part): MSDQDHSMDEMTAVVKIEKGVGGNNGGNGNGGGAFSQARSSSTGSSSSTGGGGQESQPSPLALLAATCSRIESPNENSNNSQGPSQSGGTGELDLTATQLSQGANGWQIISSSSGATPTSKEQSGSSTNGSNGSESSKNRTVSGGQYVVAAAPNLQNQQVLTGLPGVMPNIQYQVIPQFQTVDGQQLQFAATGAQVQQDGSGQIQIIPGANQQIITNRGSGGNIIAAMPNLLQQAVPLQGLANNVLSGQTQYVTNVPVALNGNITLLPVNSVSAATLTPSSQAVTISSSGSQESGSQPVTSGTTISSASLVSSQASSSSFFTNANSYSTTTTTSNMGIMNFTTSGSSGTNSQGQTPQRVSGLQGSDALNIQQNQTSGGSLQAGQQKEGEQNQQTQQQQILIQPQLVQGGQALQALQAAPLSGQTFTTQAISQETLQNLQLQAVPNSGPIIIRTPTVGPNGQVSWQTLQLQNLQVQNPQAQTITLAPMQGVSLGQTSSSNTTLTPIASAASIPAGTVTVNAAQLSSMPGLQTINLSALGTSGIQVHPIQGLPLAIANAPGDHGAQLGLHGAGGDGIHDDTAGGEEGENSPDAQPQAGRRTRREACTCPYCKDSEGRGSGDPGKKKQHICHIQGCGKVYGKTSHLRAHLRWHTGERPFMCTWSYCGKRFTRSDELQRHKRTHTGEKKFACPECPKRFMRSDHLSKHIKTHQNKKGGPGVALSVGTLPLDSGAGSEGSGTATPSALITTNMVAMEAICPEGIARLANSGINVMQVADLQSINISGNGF

The nature of assay [7]: ATG_SREBP_CIS: Attagene CIS-FACTORIAL HepG2 Assay for human Sterol Regulatory Element Binding (SREBP) (AID 2282962). Particulars: HepG2 Attagene cis-factorial SREBP reporter, mRNA; actives raise or lower the signal. Summed up:
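Endogenous factor activity is measured in HepG2 through multiplexed reporter units under cis-element control. Following a 24 h incubation, reporter transcripts are reverse-transcribed, PCR-amplified and sized by capillary electrophoresis; activity is fitted in both directions relative to DMSO.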

Assay [8] concerns the target Signal transducer and activator of transcription 3 (Homo sapiens) (UniProt P40763). Kind of assay: ATG_STAT3_CIS: Attagene CIS-FACTORIAL HepG2 Assay for human Signal Transducer and Activator of Transcription 3 (STAT3) (AID 2282963). Particulars: HepG2, Attagene cis-factorial STAT3 reporter transcription; actives raise or lower the signal. Put shortly:
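Fluorescence intensity of 6-FAM-labelled reporter fragments, separated by capillary electrophoresis after RT-PCR, gave the signal. Cells were HepG2 transfected with cis-element reporter units and treated 24 h; fitting was bidirectional relative to DMSO.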

Assay [9] can be described thus: ATG_TA_CIS: Attagene CIS-FACTORIAL HepG2 Assay for human TA Basal Promoter (AID 2282964). Particulars: HepG2 Attagene CIS-factorial TA basal promoter reporter; actives raise or lower the signal. Summed up:
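Background internal-marker endpoint from a 52-component HepG2 cis-reporter panel. Cells treated 24 h; reporter transcripts quantified via RT-PCR and CE fluorescence against DMSO baseline.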

Assay [10] is described as follows: ATG_TCF_b_cat_CIS: Attagene CIS-FACTORIAL HepG2 Assay for human T-Cell-Factor with beta-catenin (TCF/b-cat) (AID 2282965). Particulars: HepG2 TCF/beta-catenin cis-reporter transcription, actives raise or lower the signal. Summed up:
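Cells of the HepG2 line carry transiently transfected reporter units whose promoters respond to endogenous factors. Twenty-four hours post-dosing, reporter mRNA induction is measured by fluorescent RT-PCR and capillary electrophoresis, with DMSO as baseline.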

Assay [11] is described as follows: ATG_TAL_CIS: Attagene CIS-FACTORIAL HepG2 Assay for human TAL Basal Promoter (AID 2282966).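 Further: background control endpoint measuring basal TAL promoter reporter mRNA not a specific factor.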 Particulars: HepG2 Attagene cis-factorial TAL promoter reporter; actives raise or lower the signal. Put shortly: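 Background-control endpoint: basal TAL promoter reporter transcripts in transiently transfected HepG2, measured 24 h after dosing. Read-out by RT-PCR with fluorescent primer extension and capillary electrophoresis; gain or loss of signal fitted relative to DMSO.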

Assay [12] in a line: ATG_TGFb_CIS: Attagene CIS-FACTORIAL HepG2 Assay for human Transforming Growth Factor (TGF) (AID 2282967). Particulars: HepG2 Attagene CIS TGFb reporter, mRNA transcription; actives raise or lower the signal. Put shortly: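 Liver HepG2 line, cis-factorial reporter panel, 24 h dosing. Quantitation: RT-PCR products labeled with 6-FAM, cut with HpaI, resolved by capillary electrophoresis; DMSO-referenced bidirectional analysis.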

Assay [13] addresses Estrogen receptor (Homo sapiens) (UniProt P03372). Description: ATG_ERa_TRANS: Attagene TRANS-FACTORIAL HepG2 Assay for human Estrogen Receptor alpha (ERa) (AID 2282970; active means hit-call score of the fitted dose curve at least 0.9, where 1 is the maximum). Particulars: HepG2 Attagene TRANS ERa GAL4 reporter, mRNA. Summed up: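 Reporter transcripts were measured 24 h after dosing by RT-PCR with fluorescent primer extension and capillary electrophoresis. The system is transiently transfected HepG2 expressing exogenous NR-Gal4 chimeras driving GAL4-UAS reporters; DMSO is the baseline.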

Assay [14] addresses X-box-binding protein 1 (Homo sapiens) (UniProt P17861). Description: ATG_Xbp1_CIS: Attagene CIS-FACTORIAL HepG2 Assay for human X-box Binding Protein 1 (XBP1) (AID 2282972). Particulars: HepG2 XBP1 cis-element reporter, Attagene multiplex; actives raise or lower the signal. Summed up: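 Multiplexed cis-reporter readout in transfected HepG2 liver cells. Exposure lasted 24 hours. Activity in either direction was fitted against DMSO as negative control and baseline.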

Assay [15] can be described thus: ATG_VDRE_CIS: Attagene CIS-FACTORIAL HepG2 Assay for human Vitamin D Receptor Element (VDRE) (AID 2282968). Particulars: HepG2 VDRE cis-reporter transcription, actives raise or lower the signal. Summed up:
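Compounds were applied for 24 h to HepG2 cells transfected with promoter-regulated reporter units. Total RNA was reverse-transcribed, and reporter amplicons were fluorescently labelled and sized by capillary electrophoresis.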

A short description of assay [16]: ATG_M_19_TRANS: Attagene TRANS-FACTORIAL HepG2 Assay for M19 Transcription Factor (Internal Marker) (AID 2282974; active means hit-call score of the fitted dose curve at least 0.9, where 1 is the maximum). Particulars: HepG2 Attagene TRANS-FACTORIAL M19 internal marker reporter. Summed up:
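Transfected HepG2 (GAL4-UAS MRTUs), 24 h compound, TriZol RNA, DNase-treated RT, reporter PCR, FAM label, HpaI digest, CE fluorescence; gain vs DMSO.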

Assay [17] in a line: ATG_GAL4_TRANS: Attagene TRANS-FACTORIAL HepG2 Assay for GAL4 (Internal Marker) (AID 2282976; active means hit-call score of the fitted dose curve at least 0.9, where 1 is the maximum). Particulars: HepG2 Attagene TRANS GAL4 internal marker reporter. Put shortly:
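In transfected human HepG2 liver cells dosed 24 h, GAL4 reporter mRNA serves as a baseline marker. Detection by RT-PCR with fluorescent capillary electrophoresis, activity fitted upward relative to DMSO.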

Assay [18] has as its target Nuclear receptor subfamily 1 group I member 3 (Homo sapiens) (UniProt Q14994). Kind of assay: ATG_CAR_TRANS: Attagene TRANS-FACTORIAL HepG2 Assay for human Constitutive Androstane Receptor (CAR) (AID 2282969; active means hit-call score of the fitted dose curve at least 0.9, where 1 is the maximum;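 further: activators raise reporter mRNA above DMSO so AC50 marks induction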). Particulars: HepG2 Attagene TRANS-FACTORIAL CAR reporter. Summed up:
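Transiently transfected HepG2, multiplex TRANS reporters (CAR-Gal4 chimera driving GAL4-UAS reporter). 24 h dosing. Readout: reporter transcript by RT-PCR + capillary electrophoresis, fluorescence intensity; positive direction vs DMSO.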

Assay [19] deals with Estrogen-related receptor gamma (Homo sapiens) (UniProt P62508). Description: ATG_ERRg_TRANS: Attagene TRANS-FACTORIAL HepG2 Assay for human Estrogen-Related Receptor gamma (ERRg) (AID 2282977; active means hit-call score of the fitted dose curve at least 0.9, where 1 is the maximum;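 further: hits increase reporter signal over DMSO so potencies reflect activators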). Particulars: HepG2 Attagene TRANS reporter, ERRg transactivation. Put shortly: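 Exogenous NR-Gal4 chimera activity measured as reporter transcript induction after 24 h in transiently transfected HepG2 cells. RNA reverse-transcribed, PCR-amplified, 6-FAM-labelled and resolved by capillary electrophoresis; increase over DMSO baseline.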
Chain of Estrogen-related receptor gamma (Homo sapiens) (P62508 whole entry, looked up, the tested form may be a part): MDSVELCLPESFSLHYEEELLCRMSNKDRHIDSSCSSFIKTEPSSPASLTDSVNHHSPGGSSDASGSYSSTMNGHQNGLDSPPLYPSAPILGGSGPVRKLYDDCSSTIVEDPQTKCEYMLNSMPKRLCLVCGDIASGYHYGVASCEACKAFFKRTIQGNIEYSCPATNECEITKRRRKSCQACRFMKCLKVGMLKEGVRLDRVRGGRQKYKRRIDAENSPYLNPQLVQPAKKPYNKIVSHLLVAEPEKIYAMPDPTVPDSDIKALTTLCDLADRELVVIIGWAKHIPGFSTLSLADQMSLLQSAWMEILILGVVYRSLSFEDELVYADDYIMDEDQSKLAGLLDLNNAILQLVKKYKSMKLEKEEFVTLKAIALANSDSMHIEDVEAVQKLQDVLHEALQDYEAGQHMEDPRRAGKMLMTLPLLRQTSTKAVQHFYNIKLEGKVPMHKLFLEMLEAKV

Results filed as inconclusive are left out. Active and inactive are the calls of the source. How the source made its calls, unless noted: active means hit-call score of the fitted dose curve at least 0.9, where 1 is the maximum; inactive means score below 0.9.

Chain of Signal transducer and activator of transcription 3 (Homo sapiens) (P40763 whole entry, looked up, the tested form may be a part): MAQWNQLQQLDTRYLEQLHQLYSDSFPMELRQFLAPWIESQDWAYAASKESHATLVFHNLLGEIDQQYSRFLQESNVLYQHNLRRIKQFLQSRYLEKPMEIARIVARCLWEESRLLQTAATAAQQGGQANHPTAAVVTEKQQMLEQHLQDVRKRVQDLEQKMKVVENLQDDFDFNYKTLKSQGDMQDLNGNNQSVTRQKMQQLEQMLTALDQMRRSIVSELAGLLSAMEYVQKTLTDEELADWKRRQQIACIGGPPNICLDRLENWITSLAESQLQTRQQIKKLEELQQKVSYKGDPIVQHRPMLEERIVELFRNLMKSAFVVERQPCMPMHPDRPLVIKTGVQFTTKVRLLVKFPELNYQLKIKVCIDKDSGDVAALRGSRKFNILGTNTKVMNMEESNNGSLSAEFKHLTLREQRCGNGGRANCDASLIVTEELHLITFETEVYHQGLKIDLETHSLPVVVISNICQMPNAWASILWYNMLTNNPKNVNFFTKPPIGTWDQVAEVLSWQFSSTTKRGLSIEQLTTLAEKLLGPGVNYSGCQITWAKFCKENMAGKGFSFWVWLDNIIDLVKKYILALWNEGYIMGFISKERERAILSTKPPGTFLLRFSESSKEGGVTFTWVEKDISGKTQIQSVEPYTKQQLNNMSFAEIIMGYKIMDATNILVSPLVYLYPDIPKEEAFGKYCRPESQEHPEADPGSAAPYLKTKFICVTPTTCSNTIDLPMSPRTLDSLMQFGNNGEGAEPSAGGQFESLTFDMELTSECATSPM
Chain of Paired box protein Pax-6 (Homo sapiens) (P26367 whole entry, looked up): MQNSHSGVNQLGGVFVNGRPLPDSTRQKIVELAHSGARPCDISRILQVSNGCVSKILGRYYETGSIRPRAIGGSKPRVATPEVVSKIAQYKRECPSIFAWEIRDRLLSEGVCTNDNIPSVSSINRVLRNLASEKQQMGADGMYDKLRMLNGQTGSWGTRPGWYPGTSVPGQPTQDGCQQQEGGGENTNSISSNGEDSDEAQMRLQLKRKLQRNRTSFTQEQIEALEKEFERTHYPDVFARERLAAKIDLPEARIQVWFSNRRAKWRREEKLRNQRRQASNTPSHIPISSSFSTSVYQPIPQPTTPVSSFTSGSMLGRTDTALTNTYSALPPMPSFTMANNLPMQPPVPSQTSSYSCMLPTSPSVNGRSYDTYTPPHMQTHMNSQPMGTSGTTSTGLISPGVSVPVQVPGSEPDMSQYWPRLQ
Chain of X-box-binding protein 1 (Homo sapiens) (P17861 whole entry, looked up): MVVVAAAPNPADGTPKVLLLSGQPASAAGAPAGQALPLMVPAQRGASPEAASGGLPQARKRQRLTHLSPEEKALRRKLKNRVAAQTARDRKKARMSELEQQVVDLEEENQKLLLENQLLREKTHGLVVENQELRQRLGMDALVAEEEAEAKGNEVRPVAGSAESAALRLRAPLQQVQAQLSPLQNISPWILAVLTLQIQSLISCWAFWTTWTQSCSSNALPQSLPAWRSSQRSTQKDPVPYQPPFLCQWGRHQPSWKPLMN
Chain of Estrogen receptor (Homo sapiens) (P03372 whole entry, looked up, the tested form may be a part): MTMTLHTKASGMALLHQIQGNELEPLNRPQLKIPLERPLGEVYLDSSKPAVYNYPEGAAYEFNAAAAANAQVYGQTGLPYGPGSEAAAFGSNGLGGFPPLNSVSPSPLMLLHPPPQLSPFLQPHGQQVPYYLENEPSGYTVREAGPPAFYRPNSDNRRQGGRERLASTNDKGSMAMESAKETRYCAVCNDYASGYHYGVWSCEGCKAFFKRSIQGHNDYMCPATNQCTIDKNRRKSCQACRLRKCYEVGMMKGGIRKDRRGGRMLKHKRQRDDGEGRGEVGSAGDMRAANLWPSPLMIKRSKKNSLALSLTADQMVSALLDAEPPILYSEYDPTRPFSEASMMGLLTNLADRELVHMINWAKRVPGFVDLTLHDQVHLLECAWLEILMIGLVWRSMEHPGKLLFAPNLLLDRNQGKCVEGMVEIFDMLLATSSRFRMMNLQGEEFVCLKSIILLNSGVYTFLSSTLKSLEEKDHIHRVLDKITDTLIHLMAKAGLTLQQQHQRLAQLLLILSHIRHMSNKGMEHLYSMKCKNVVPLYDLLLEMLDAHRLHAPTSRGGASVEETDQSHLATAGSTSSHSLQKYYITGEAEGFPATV
Chain of Nuclear receptor subfamily 1 group I member 3 (Homo sapiens) (Q14994 whole entry, looked up, the tested form may be a part): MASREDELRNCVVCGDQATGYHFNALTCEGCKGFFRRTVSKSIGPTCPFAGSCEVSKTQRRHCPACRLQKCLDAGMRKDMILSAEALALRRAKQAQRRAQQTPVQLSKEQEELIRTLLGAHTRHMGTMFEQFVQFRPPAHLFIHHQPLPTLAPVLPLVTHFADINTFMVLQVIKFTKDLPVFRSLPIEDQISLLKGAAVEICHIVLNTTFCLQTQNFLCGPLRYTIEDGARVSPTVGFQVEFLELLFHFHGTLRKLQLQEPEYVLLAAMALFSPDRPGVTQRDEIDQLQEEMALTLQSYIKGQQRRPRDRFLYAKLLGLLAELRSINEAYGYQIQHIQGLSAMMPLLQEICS

Take `CCCCCCCCCCCCCN1CC(C)OC(C)C1` (stereo not given): the call in [1], in assay [3], in assay [4], in assay [5], in assay [6] and in assay [7] was inactive. For the same compound, the compound was classed as inactive in assay [8], in [9], in [10], in [11], in assay [12] and in [13]. Besides, the compound was called inactive in [14]. Also, the AC50 in [2] is 8 µM (active).
`CCC12COCN1COC2`: the call in assay [1], in assay [2], in [3], in assay [4], in assay [5] and in assay [6] was inactive. The compound was classed as inactive in assay [7], in [8], in [9], in assay [10], in [11] and in assay [12]. Moreover, the call in [15], in assay [14], in assay [16] and in assay [17] was inactive.
Take `CNC(=O)Oc1cccc2c1OC(C)(C)C2`: the call in [1], in assay [3], in assay [5], in [6], in assay [7] and in assay [8] was inactive. Also, the compound was classed as inactive in [9], in assay [10], in [11], in assay [12], in assay [15] and in assay [18]. The compound was classed as inactive in [13], in [14] and in assay [16]. Also, the AC50 in assay [2] was 17.1 µM (active).
For the compound `CC(C)(C)C(O)(CCc1ccc(Cl)cc1)Cn1cncn1` (stereo not given), the compound was classed as inactive in assay [1], in assay [3], in assay [4], in [5], in [6] and in assay [8]. Also, the compound was called inactive in assay [9], in assay [10], in [11], in [12], in assay [15] and in assay [14]. For the same compound, the compound was called inactive in [16] and in assay [17]. Moreover, the AC50 was 2.45 µM (active) in [2] and 1.79 µM (active) in assay [7].
As to `CCN(CC)N=O`, the result in assay [1], in assay [2], in [3], in [4], in assay [5] and in assay [6] was inactive. Also, the outcome in assay [7], in assay [8], in assay [9], in assay [10], in assay [11] and in [12] was inactive. In addition, the outcome in assay [15] and in assay [14] was inactive.
As to `CO[C@@H]1[C@H](OC(=O)NC(=O)CCl)CC[C@]2(CO2)[C@H]1[C@@]1(C)O[C@@H]1CC=C(C)C`, the compound was called inactive in assay [1], in assay [3], in assay [4], in assay [5], in assay [6] and in assay [7]. The compound was called inactive in assay [8], in assay [9], in assay [11], in [12], in assay [15] and in [19]. In addition, the values for the AC50 in assay [2], in assay [10] and in [14] were 0.293 µM (active), 39.5 µM (active) and 30.9 µM (active), respectively.
In the case of `O=C(Nc1ccccc1)c1ccccc1I`, the compound was classed as inactive in assay [1], in [3], in assay [4], in assay [5], in assay [6] and in assay [8]. The outcome in [9], in assay [10], in assay [11], in assay [12], in [13] and in assay [14] was inactive. The call in [16] was inactive. The figures for the AC50 in [2] and in assay [7] were 6.15 µM (active) and 42.1 µM (active), respectively.
On to `CC(C)(C)OOC(=O)c1ccccc1`, for which the half-maximal activity concentration (AC50) in [1] is 149 µM (active); in [2], 100 µM (active); in assay [14], 150 µM (active). Moreover, the outcome in assay [3], in assay [4], in [5], in [6], in assay [7] and in [8] was inactive. In addition, the compound was classed as inactive in assay [9], in assay [10], in assay [11], in [12] and in assay [15].

As a reminder, the AC50 is the midpoint of the concentration-response curve, whichever way the signal moves.

The record behind these values is PubChem BioAssay (EPA / NIEHS).
